The source of these data is PMC3795721, “Screening for Protein-DNA Interactions by Automatable DNA-Protein Interaction ELISA”.

AT4G31550, sequence (Q9SV15 228-325): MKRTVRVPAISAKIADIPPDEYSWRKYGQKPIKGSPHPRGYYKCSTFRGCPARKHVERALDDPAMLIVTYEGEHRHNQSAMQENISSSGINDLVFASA

This test addresses AT4G31550 (Arabidopsis thaliana, UniProt Q9SV15 228-325). Description: DPI-ELISA; DPI-ELISA, streptavidin 384-well plate, 1-2 pmol biotinylated dsDNA per well, crude native E. coli extract, anti-His detection; buffer as in Brand et al. [46],; high values mean tight binding. The following applies: tags: C-terminal His (pET-DEST42); label: 5' biotin on forward strand; dsDNA, one strand shown. For orientation: In an ELISA, binding on a coated surface is turned into a signal by an enzyme label.
In turn, AAAAAAGGGAGTCATGCTTCTTGTTTAAAA returned a binding signal of 0.645 ± 0.0919 absorbance. On to AAAAAACATCGCTGTCGTTGACGTTGAAAA, for which the binding signal was 3.48 ± 0.474 absorbance. The sequence AAAAAATAAGTAACCGAACGAAACTCAAAA returned a binding signal of 0.75 ± 0.269 absorbance. Sequence AAAAAAGTTTCCTACTTGTGTCTGTGAAAA returned a binding signal of 0.53 ± 0.0849 absorbance. The sequence AAAAAAACCCGTGCCTGCCTATTGCAAAAA registered a binding signal of 0.395 ± 0.0495 absorbance. For AAAAAATGCCGAGACCCCATGCCGGCAAAA, the binding signal was found to be 0.51 ± 0.099 absorbance. The sequence AAAAAAACTCTCCGGGTACAATTGCAAAAA gave a binding signal of 0.605 ± 0.205 absorbance.

As to AAAAAAGGTGAGGAAGTTGGGTATGGAAAA, the binding signal stood at 0.64 ± 0.0566 absorbance.

The sequence AAAAAACTCCCTCTCCTCTGTCTTCCAAAA returned a binding signal of 0.635 ± 0.106 absorbance. AAAAAACTACGTATATTCAGGCCCTAAAAA yielded a binding signal of 0.68 ± 0.113 absorbance. Turning to AAAAAAAACTCCCATACTACAACCGAAAAA, the binding signal was 0.53 ± 0.099 absorbance. Turning to AAAAAAACAGCTCGGTGCCACTGTGGAAAA, the binding signal stood at 0.61 ± 0.0424 absorbance. Sequence AAAAAAGTTGCCGACGATTGCGGGTTAAAA returned a binding signal of 0.735 ± 0.163 absorbance. Consider AAAAAATTGCACCTGATACTAGGGTTAAAA, for which the binding signal turned out to be 0.655 ± 0.148 absorbance. The sequence AAAAAAGGTAATGCCGGTCCCAGTATAAAA gave a binding signal of 0.525 ± 0.0778 absorbance. The same measure for AAAAAAGACCGCAGCAAGAATTAAATAAAA: 0.49 ± 0.141 absorbance. The sequence AAAAAAGGTCCAGTCCACGTCATCAGAAAA gave a binding signal of 1.84 ± 0.431 absorbance. In turn, AAAAAATTCTAGCTTTTAACTTTAGCAAAA registered a binding signal of 0.6 ± 0.141 absorbance. In turn, AAAAAATGTATTCGTGTCCACTCCATAAAA displayed a binding signal of 0.53 ± 0.0707 absorbance. Take AAAAAAGTCCGCCCTTAATTCATATTAAAA: the binding signal turned out to be 1.37 ± 0.269 absorbance. In turn, AAAAAAGCGCGCCCGCACTGTTAATAAAAA had a binding signal of 0.635 ± 0.106 absorbance.

AAAAAATATGCTACTCCACCTTGATGAAAA displayed a binding signal of 0.67 ± 0.156 absorbance.

With AAAAAATATCCTATTCTAATTTATATAAAA, the binding signal is 0.55 ± 0.113 absorbance. With AAAAAATACATTTGACTTTGGGTTTCAAAA, the binding signal was determined as 3.4 ± 0.297 absorbance.

AAAAAATGGTTTCAATTTTCCGTCCGAAAA registered a binding signal of 0.405 ± 0.0778 absorbance. AAAAAACCCTACATCGCATATAAGAGAAAA returned a binding signal of 0.675 ± 0.0212 absorbance.

Consider AAAAAATTGCATTCCACCCTTAGGTTAAAA, for which the binding signal stood at 0.495 ± 0.106 absorbance.

AAAAAATCGGTACGCACCCCGGACTCAAAA came in with a binding signal of 0.73 ± 0.184 absorbance. In turn, AAAAAACTAGGTATCGGTAGGCGCCGAAAA returned a binding signal of 0.6 ± 0.0849 absorbance. The same measure for AAAAAACTGTGTCCCCGTCCCATCTCAAAA: 0.525 ± 0.12 absorbance; for AAAAAATGGAAAGACCTATACCGGTCAAAA: 1.09 ± 0.17 absorbance; for AAAAAATCGCGTCCGTGCTCAATCCAAAAA: 0.48 ± 0.0566 absorbance. AAAAAAGGTCTGGACGATCACCGGGAAAAA had a binding signal of 0.565 ± 0.12 absorbance. AAAAAATCTGTTCTCGTTTCCCCTTCAAAA came in with a binding signal of 0.805 ± 0.262 absorbance.

For the sequence AAAAAATTCTAACTTAGCCTATGTCCAAAA, the binding signal was 0.695 ± 0.163 absorbance.

The sequence AAAAAATTCCTGTCCGCTCTCGCTCCAAAA showed a binding signal of 0.685 ± 0.148 absorbance. The same measure for AAAAAAAAATTTCGAGCCTCGGCGTAAAAA: 0.49 ± 0.0849 absorbance; for AAAAAAATTTTTAGTTTTAATTTTGGAAAA: 0.615 ± 0.106 absorbance.
